# Reference: PubChem BioAssay (NCI)
# Compounds without any hit were thinned out: in the full panel of roughly 83,000, 20% have a hit.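 Compound tested at a single concentration for 48 hours in 96-well plates; a percent growth value below 10 was scored as active.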 A number with no mark means an inactive call. Activity calls are given as the source filed them.
# System: KM12 colon
# Experiment: NCI-60 one-dose screen, 48 h (100 = growth as untreated, 0 = no growth, -100 = all killed)
# Details: 10 µM unless noted
row,Compound,growth
1,COc1ccc(Cn2nc(-c3ccccc3)c3c2CCc2cnoc2-3)cc1,56.8%
2,CCCN=C(N)c1ccc(NC(=O)c2ccc(C(=O)Nc3ccc(C(N)=NCCC)cc3)cc2)cc1,95.5%
3,O=S(=O)(c1cccc(NC2=Nc3cccc4cccc2c34)c1)N1CCCC1,71.7%
4,COc1cc2c(cc1[N+](=O)[O-])-c1ccc([N+](=O)[O-])cc1/C2=N\O,95.1%
5,COc1cccc(/C=C2\COc3ccc(-c4ccccc4)cc3C2=O)c1,-37.3% (active)
6,Cc1ccc(C2CC(c3cccc(Nc4ccncc4)c3)=NN2c2ccccc2)cc1 (stereo not given),-88.3% (active)
7,Cn1c2c(Cl)c(Cl)ccc2c2cc(N)[nH]c(=O)c21,94.2%
8,OC1(c2ccc(Cl)c(C(F)(F)F)c2)CCN(CCCC(c2ccc(F)cc2)c2ccc(F)cc2)CC1,-99.2% (active)
9,N#Cc1ccc(-c2ccc3c(c2)NC(=O)/C3=C\c2ccc[nH]2)cc1,60.8%
10,C=C(C)[C@@H]1CC[C@]2(C(=O)NCC(=O)OC)CC[C@]3(C)[C@H](CC[C@@H]4[C@@]5(C)Cc6c([nH]c7ccccc67)C(C)(C)[C@@H]5CC[C@]43C)[C@@H]12,79.2%
11,O=C(Nc1nc2ccc(S(=O)(=O)Nc3ccc(C4(C(F)(F)F)CC4)cc3)cc2[nH]1)c1cnccn1,9.67% (active)
12,C=Cc1cc[n+](CCCCCCCCCCCC)cc1,104%
13,CC(c1ccccc1)n1ccnc1CO (stereo not given),109%
14,Cn1c(COC(=O)N2CCCCC2)nc2c(N3CCOCC3)nc(-c3ccccc3)nc21,-73.8% (active)
15,Clc1nc(Nc2ccccc2)nc(Nc2ccccc2)n1,102%
16,COc1cc2c(cc1[N+](=O)[O-])-c1ccc([N+](=O)[O-])cc1/C2=N/NC(N)=S,70.5%
17,c1ccc(-c2nn(-c3ccccc3)[n+](-c3ccccc3-c3ccccc3)n2)cc1,9.9% (active)
18,CC(C)(C#N)N1CCN(c2ccccc2Cl)CC1,106%

row,Compound,growth
1,O=C(CCN1CCCC1)Nc1ccc2c(NCc3ccc(F)cc3)c3ccccc3nc2c1,-6.48% (active)
2,COc1ccc(/C=N/C2=C(C#N)C(c3ccccc3[N+](=O)[O-])c3ccc4ccccc4c3O2)cc1 (stereo not given),95.9%
3,Cc1n[nH]c(C)c1-c1c(C)n[nH]c1C,-19.3% (active)
4,Nc1c(Cl)cc([N+](=O)[O-])cc1Br,103%
5,COc1cccc(CNCCN2C(=O)c3ccc4c5c(ccc(c35)C2=O)C(=O)N(CCNCc2cccc(OC)c2)C4=O)c1,82.4%
6,NC(=O)CN1CCN(c2ccccc2Cl)CC1,109%
7,CN1CCN(c2cc(F)c(NC3=C(Cl)C(=O)c4ncccc4C3=O)c(F)c2)CC1,82.4%
8,O=S(=O)(NCCNc1nccc(-c2c(-c3ccc(F)c(O)c3)nc3occn23)n1)c1ccccc1,52.6%
9,CC1(C)[C@H](O)CC[C@]2(C)[C@@H]1CC[C@@]13C[C@@H](CC[C@H]12)[C@@](O)(CO)C3,116%
10,CS(=O)(=O)c1ccc(-c2cc(-c3nnc(SCC(=O)Nc4ccc(C(=O)/C=C/c5ccc(Cl)cc5)cc4)n3-c3ccccc3)c3ccccc3n2)cc1,96.8%
11,COc1cc(OC)c(/C=C/C(=O)c2ccc(Nc3ncnc4ccccc34)cc2)c(OC)c1,6.21% (active)
12,CC(=O)OCCCCCNc1ccccc1,94.6%
13,c1ccc(-c2nn(-c3ccccc3)[n+](-c3cccc4ccccc34)n2)cc1,10.1%
14,Cc1cc2nc(-c3ccccc3)c(-c3ccccc3)nc2cc1C,104%
15,c1ccc2c(-c3c4ccsc4cc4[nH]c5ccccc5c34)c[nH]c2c1,14.9%
16,CN1CCCC1=Nc1ccccc1,114%
17,COc1ccc(-c2nc3sccn3c2/C=C/C(=O)c2cc(OC)c(OC)c(OC)c2)cc1,35.8%
